High-throughput results: PubChem, National Center for Advancing Translational Sciences (NCATS)
D1 PAM = Potentiators of Human D1 Dopamine Receptor: qHTS. HEK293 TREx D1 cells, calcium flux, dopamine EC20 potentiation. potentiation, % at 10 µM. AID 504651, 2011. D(1A) dopamine receptor (Homo sapiens), P21728. 360,000 tested, 0.036% active; in the data active means potentiation above about 30%; further: 0% is about no effect
TRHR agonist = qHTS for Small Molecule Agonists and Allosteric Enhancers of Human TRH Receptor: Primary Screen for Agonists. Thyrotropin-releasing hormone receptor (Homo sapiens), P34981. TRHR cells, calcium flux fluo-8, FDSS agonist mode. activation, % at 2 µM. 360,000 tested, 0.18% active; further: 0% is about no effect
Target sequence (P34981 whole entry, looked up): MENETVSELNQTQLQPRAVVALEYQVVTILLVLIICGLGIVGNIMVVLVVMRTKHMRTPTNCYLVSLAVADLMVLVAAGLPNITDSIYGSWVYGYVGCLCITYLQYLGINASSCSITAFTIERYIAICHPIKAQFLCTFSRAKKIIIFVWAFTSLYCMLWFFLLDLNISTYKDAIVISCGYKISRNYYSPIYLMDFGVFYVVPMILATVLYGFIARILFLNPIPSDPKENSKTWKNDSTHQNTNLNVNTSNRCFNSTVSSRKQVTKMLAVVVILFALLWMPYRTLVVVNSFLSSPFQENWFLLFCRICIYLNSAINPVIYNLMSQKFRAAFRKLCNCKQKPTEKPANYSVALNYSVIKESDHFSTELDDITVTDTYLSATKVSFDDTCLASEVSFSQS
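Agonist-mode FDSS calcium read (Ex 480/Em 530, 1 s cycles) in 1536-well TRHR cells with fluo-8 dye, after 10-cycle baseline and 23 nL compound addition; TRH at EC20 (10 nM final) added afterwards for the enhancer phase.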
D1 ag = Allosteric Agonists of the Human D1 Dopamine Receptor: qHTS; D(1A) dopamine receptor (Homo sapiens), P21728; HEK293 T-REx D1 cells, calcium flux, agonist mode; activation, % at 2 µM; 360,000 tested, 1% active; further: 0% is about no effect
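Tetracycline-induced HEK293 TREx D1 cells, force-coupled to calcium signalling, were dye-loaded with a no-wash calcium kit. Compound was pin-added after a 10 s baseline. Fluorescence was read kinetically at 1 cycle/s for 180 s, with calcium rises flagged as agonism.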
D1 antagonist = Antagonist of Human D 1 Dopamine Receptor: qHTS; D(1A) dopamine receptor (Homo sapiens), P21728; HEK293 TREx D1 cells, calcium flux, dopamine EC80; hits give low values; activity change, negative = inhibition, % at 10 µM; 360,000 tested, 3.2% active; in the data active means activity change below about -30%; further: on the % scale 0 is the no-effect control and ±100 the full control effect
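Tetracycline-induced HEK293 Trex D1 cells, force-coupled to calcium, dye-loaded; compounds added and read 180 s, then EC80 dopamine added and calcium flux tracked kinetically another 180 s.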
TRHR PAM = qHTS for Small Molecule Agonists and Allosteric Enhancers of Human TRH Receptor: Primary Screen for Enhancers | AID 493056, 2011 | 360,000 tested, 0.66% active | enhancement, % at 2 µM | Thyrotropin-releasing hormone receptor (Homo sapiens), P34981 | TRHR cells, fluo-8 calcium fluorescence, EC20 TRH enhancement; in the data active means enhancement above about 30%; further: 0% is about no effect
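TRHR-expressing cells loaded with fluo-8 calcium dye were read kinetically (ex 480/em 530) during compound addition, then stimulated with an EC20 of TRH (10 nM final). Enhancement of the Gq-mediated intracellular calcium response was scored.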
The depositor's hits bear a star; . = no result shown. Compounds with a hit are over-represented: about 4.6% of the library has one in this group of screens. Unless noted, no stated cut-off is given here; in the data, active means activation above about 30%; inactive means the rest.

SMILES	D1 PAM	TRHR agonist	D1 ag	D1 antagonist	TRHR PAM
COc1cccc(N2C(=O)CC(Nc3ccc(N4CCOCC4)cc3)C2=O)c1 (stereo unspecified)	-6	0	1	-17	-6
COC(=O)c1ccc(CSc2nc3c([nH]c4ccccc43)c(=O)n2-c2cccc(OC)c2)o1	-5	0	1	-62*	4
O=C1C(=O)N(Cc2cccnc2)C(c2cccc(F)c2)/C1=C(/O)c1ccc2c(c1)OCO2 (stereo unspecified)	-10	2	2	-62*	-4
CCN(CC)C(=O)c1sc(NC(=O)c2cccc([N+](=O)[O-])c2)c(C#N)c1C	-8	0	9	3	-6
CCc1nnc(NC(=O)CSc2nc3c([nH]c4ccccc43)c(=O)n2-c2cc(C)cc(C)c2)s1	-3	0	1	1	2
COc1ccccc1CNC(=O)c1ccc(-c2nc(CN3CCc4ccccc43)c(C)o2)cc1	-2	0	1	-4	1
CCOC(=O)c1c(S(=O)(=O)N2CCCC(C(=O)Nc3cc(C)ccn3)C2)c(C)n(C)c1C (stereo unspecified)	-2	0	1	-33*	-4
Cc1ccc(NC(=O)Cn2c(=O)n(CCCCC(=O)NCCc3ccccc3)c(=O)c3ccccc32)c(C)c1	0	-1	0	-5	11
CC(=O)OCc1ccccc1Sc1ccccc1C(=O)NCc1ccccc1	11	0	3	-45*	3
Cc1sc2ncn(CC(=O)NCC(=O)N(C)C3CCCCC3)c(=O)c2c1C	-3	0	0	-34*	-3
CSc1cccc(NC(=S)Nc2cc(C)ccc2C)c1	-6	1	2	-40*	-5
O=C(CSc1ccc(-c2ccc(-n3cccn3)cc2)nn1)Nc1ccccc1F	-2	0	-2	-8	-4
O=C1CCc2cc(S(=O)(=O)Nc3ccccc3Cl)ccc2N1	-2	0	3	-7	2
N#Cc1ccc(-c2ccco2)nc1SCc1ccccc1	-12	0	1	-93*	-17
Cc1ccc(CNC(=O)c2ccc3c(c2)NC(=O)CS3)cc1	-5	-1	2	-3	-7
CC(C)(C)n1nc2c(c1NC(=O)Cc1cccs1)CSC2	.	0	2	-81*	-1
O=C(NC(=S)NNC(=O)c1ccccc1O)c1ccccc1	-1	3	2	-9	1
Cc1ccccc1Nc1c(-c2ccsc2)nc2c(C)cccn12	-3	0	4	-2	-6
CCCOc1ccc(-c2nonc2NC(=O)c2cc(OC)c(OC)c(OC)c2)cc1OCCC	-2	-1	38*	-1	8
Brc1ccc(OCCN2CCOCC2)cc1	-1	0	3	3	5
Nc1nonc1C(=O)NC(c1ccccc1)c1ccccc1	-1	0	0	-36*	-2
CC(=O)N1CCN(c2ccc(NC(=O)c3ccc4c(c3)OCCO4)cc2)CC1	0	0	0	-27	-1
O=C(COc1ccc([N+](=O)[O-])cc1)N1CCC(c2nc3ccccc3s2)CC1	-1	0	7	-82*	-3
O=C(O)CCN(CCC(=O)O)c1ccccc1	-4	1	2	-93*	5
O=[N+]([O-])c1ccc(/C=N/Nc2ccc3ccccc3c2)o1	-2	6	40*	11	-4
Cc1nc(C)c(-c2csc(N)n2)s1	-7	1	3	-31*	2
CCOc1cc(CNCCc2ccc(S(N)(=O)=O)cc2)ccc1OCC(=O)NC(C)(C)C	-2	0	2	-1	3
Cc1cc(C(F)(F)F)c2sc(N)nc2n1	-6	-1	2	-53*	7
COc1ccc([C@H](NC(=O)OC(C)(C)C)C(=O)OC(C)(C)C)cc1	-8	0	0	-47*	-5
CN(C)S(=O)(=O)c1ccc2c(c1)N(CC(=O)NCc1cccc(Br)c1)C(=O)CS2	4	-1	5	-14	-2
